Values joined by “and” are separate entries in the source; they are usually repeats but may differ in a detail not shown here. Identical values can stand only once. The panel holds about 83,000 compounds, 20% with a hit somewhere; the sample as a whole holds those more often.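 Step 1: grow cells in 96-well plates. Step 2: add test compound at a single concentration. Step 3: incubate 48 h. Step 4: record percent growth.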 A structure can be active in one record and inactive in another. Active and inactive are the calls of the source. Rule for the calls: active = growth percent below 10; inactive = the rest.
Assays:
Assay in all cases: NCI-60 one-dose screen, 48 h (100 = growth as untreated, 0 = no growth, -100 = all killed)
Details in all cases: 10 µM
HOP-92 NSCLC = tested on: HOP-92 NSCLC
NCI-H522 lung = tested on: NCI-H522 lung
K-562 leukemia = tested on: K-562 leukemia
UACC-257 melanoma = tested on: UACC-257 melanoma
SK-MEL-2 melanoma = tested on: SK-MEL-2 melanoma
TK-10 renal = tested on: TK-10 renal
CAKI-1 renal = tested on: CAKI-1 renal
A498 renal = tested on: A498 renal
RPMI-8226 leukemia = tested on: RPMI-8226 leukemia
BT-549 breast = tested on: BT-549 breast
MDA-MB-435 melanoma = tested on: MDA-MB-435 melanoma
HCC-2998 colon = tested on: HCC-2998 colon
OVCAR-3 ovarian = tested on: OVCAR-3 ovarian

| SMILES | growth (HOP-92 NSCLC) | growth (NCI-H522 lung) | growth (K-562 leukemia) | growth (UACC-257 melanoma) | growth (SK-MEL-2 melanoma) | growth (TK-10 renal) | growth (CAKI-1 renal) | growth (A498 renal) | growth (RPMI-8226 leukemia) | growth (BT-549 breast) | growth (MDA-MB-435 melanoma) | growth (HCC-2998 colon) | growth (OVCAR-3 ovarian) |
| --- | --- | --- | --- | --- | --- | --- | --- | --- | --- | --- | --- | --- | --- |
| O=C(CCCc1ccc(N(CCCl)CCCl)cc1)OCc1ccccc1 | 103% (inactive) | 84.3% (inactive) | 93.8% (inactive) | 94.1% (inactive) | 111% (inactive) | 107% (inactive) | 73.7% (inactive) | 98.5% (inactive) | 96.3% (inactive) | 95.5% (inactive) | 94.4% (inactive) | 101% (inactive) |  |
| COc1cc2c(O[C@@H]3OC[C@H](OC(C)=O)[C@H](OC(C)=O)[C@H]3O)c3c(c(-c4ccc5c(c4)OCO5)c2cc1OC)C(=O)OC3 | -13.3% (active) | 4.7% (active) |  | -35.8% (active) | -31.8% (active) | 42.3% (inactive) | 13.8% (inactive) | 70.6% (inactive) | -2.08% (active) | 23.4% (inactive) | 4.94% (active) |  | 59.4% (inactive) |
| C/C=C/CC(C)C(O)[C@H](NC(=O)[C@@H]1CCCN1C(=O)C(C)(C)NC(=O)CCCCCCCCC)C(=O)NC(C)(C)C(=O)N[C@@H](CCC(N)=O)C(=O)N[C@H](CCC(N)=O)C(=O)NC(C)(C)C(=O)NC(C)(C)C(=O)N[C@@H](CCC(N)=O)C(=O)N[C@H](CC(C)C)C(=O)N[C@H](CO)CC(C)C (some centres not stated) | -16.5% (active) and -24.9% (active) | -41.2% (active) and -62.8% (active) | -50.1% (active) and 18% (inactive) | -71.9% (active) and -73.2% (active) | -48.1% (active) and -31.4% (active) | 25.8% (inactive) and -4.38% (active) | 17.6% (inactive) and 1.1% (active) | -48.1% (active) and -26.1% (active) | -13.2% (active) and -31.7% (active) | -77.4% (active) and -78.3% (active) | -52.8% (active) and -87.1% (active) | -36.1% (active) and -5.11% (active) | -18.7% (active) |
| COc1cc(C)c(-c2ccc(OC)c(=O)cc2C)c(OC)c1OC | 39.6% (inactive) and 85.5% (inactive) | -11.4% (active) and 98.2% (inactive) | 6.36% (active) and 85.8% (inactive) | 56.2% (inactive) and 97.6% (inactive) | 0.162% (active) and 113% (inactive) | 94.5% (inactive) and 94.2% (inactive) | 39.6% (inactive) and 86.1% (inactive) | -18% (active) and 86.9% (inactive) | 15% (inactive) and 94.4% (inactive) | 15.7% (inactive) and 120% (inactive) | -4.07% (active) and 99.6% (inactive) | 10.6% (inactive) and 114% (inactive) |  |
| CC(C)=CCc1c2c(c(O)c3c1O[C@]14C(=C[C@@H]5C[C@H]1C(C)(C)O[C@@]4(C/C=C(/C)C(=O)O)C5=O)C3=O)C=CC(C)(C)O2 | -53.6% (active) | -70.9% (active) | 2.2% (active) | -77.2% (active) | -75.2% (active) |  |  | -94.3% (active) | -8.35% (active) | -11.2% (active) | -80.1% (active) | -88.1% (active) | -93.9% (active) |
| CC(C)(O)/C=C/C(=O)[C@](C)(O)[C@H]1[C@H](O)C[C@@]2(C)[C@H]3CC=C4[C@@H](C[C@H](O)C(=O)C4(C)C)[C@]3(C)C(=O)C[C@]12C | -36.4% (active) | -42.5% (active) | 12.1% (inactive) |  | -28.2% (active) | -33% (active) | -60.5% (active) | -73.1% (active) | 3.64% (active) | -24.5% (active) | 9.08% (active) | 36.1% (inactive) | 1% (active) |
| CC1=C[C@H]2O[C@@H]3C[C@@H](O)[C@](C)([C@@]2(C)CC1)[C@@]31CO1 | 41.3% (inactive) | 31% (inactive) | 18.5% (inactive) |  | 22.6% (inactive) | 52.8% (inactive) |  | 39.2% (inactive) | 29.3% (inactive) | 21.1% (inactive) | 21.1% (inactive) | 18.2% (inactive) | 38.9% (inactive) |
| N#Cc1c(-n2c(Br)c(Br)c3cc(Br)ccc32)[nH]c2c(Br)cc(Br)cc12 | -31.4% (active) | -14.8% (active) | 7.11% (active) | -23.8% (active) | -61.2% (active) | -2.55% (active) | -3.39% (active) | -73% (active) | -3.21% (active) | -54.7% (active) | -0.901% (active) | 2.82% (active) |  |
| CC1=C2C(=C[C@@](C)(COC(=O)c3ccc(S(=O)(=O)F)cc3)[C@@H]2O)C(=O)[C@](C)(O)C12CC2 |  | -64.5% (active) | 6.74% (active) | -52.7% (active) |  | -6.77% (active) | -0.688% (active) |  | 89.7% (inactive) | -88.2% (active) | -72.2% (active) | -50.6% (active) |  |
| CCCCCCCCCC(=O)N[C@@](C)(CC)C(=O)N1CCC[C@H]1C(=O)N[C@@H](CC(C)C)C(=O)N[C@@](C)(CC)C(=O)N[C@@H](CCC(N)=O)C(=O)N[C@H](CCC(N)=O)C(=O)NC(C)(C)C(=O)NC(C)(C)C(=O)N[C@@H](CCC(N)=O)C(=O)N[C@H](CC(C)C)C(=O)N[C@H](CO)CC(C)C | -93.1% (active) and -69.1% (active) | -84% (active) and -82.6% (active) | -15.6% (active) and 21.9% (inactive) | -88.1% (active) and -80.1% (active) | -90.7% (active) and -86% (active) | -73.6% (active) and -83.4% (active) | -92.4% (active) and -100% (active) | -92.4% (active) and -81.1% (active) | -53.6% (active) and -31.8% (active) | -91% (active) and -85.5% (active) | -94% (active) and -97.5% (active) | -87.4% (active) and -89.4% (active) | -74.5% (active) |
| COc1cccc2c1cc([N+](=O)[O-])c1c(C(=O)O)cc3c(c12)OCO3 | 95.3% (inactive) | 95.9% (inactive) | 97.6% (inactive) |  | 108% (inactive) | 100% (inactive) | 87.1% (inactive) | 114% (inactive) | 97.7% (inactive) | 120% (inactive) | 107% (inactive) | 91.3% (inactive) | 126% (inactive) |
| CC1=C2C(=O)[C@](C)(CO)C=C2C(=O)[C@](C)(O)C12CC2 | -6.97% (active) | -34.7% (active) | 16.5% (inactive) | 25.3% (inactive) | -35.6% (active) | -6.25% (active) | 45.8% (inactive) | -35.9% (active) |  | 8.15% (active) |  | -2.5% (active) | 4.36% (active) |
| CC1=C[C@H]2O[C@@H]3C[C@H]4OC(=O)/C=C\C=C\[C@H]([C@@H](C)O)OCC/C(C)=C/C(=O)OC[C@@]2(CC1)[C@]4(C)[C@]31CO1 | -19.1% (active) | -39.3% (active) | -6.8% (active) |  | -61.1% (active) | -24.5% (active) |  | -80.8% (active) | -30.5% (active) | -28.6% (active) | -83.5% (active) | -55.6% (active) | -19.2% (active) |
| CN1C(=O)[C@]23SSC1(C)C(=O)N2[C@H]1Nc2ccccc2C1([C@@]12c4ccccc4N[C@@H]1N1C(=O)C4(C)SS[C@]1(C(=O)N4C)[C@H]2O)[C@@H]3O (some centres not stated) |  | -84.4% (active) | 2.18% (active) | -96.9% (active) |  | -95.7% (active) | -99.8% (active) |  | -16.9% (active) | -99.5% (active) | -94.3% (active) | -83.8% (active) |  |
| CCC(C)[C@H]1C(=O)O[C@H](C(C)C)C(=O)N(C)[C@@H](C(C)C)C(=O)O[C@H](C(C)C)C(=O)N(C)[C@@H](C(C)C)C(=O)O[C@H](C(C)C)C(=O)N1C (some centres not stated) | -19% (active) | 7.23% (active) | 6.74% (active) |  | -2.6% (active) | 8.22% (active) |  | -8.55% (active) | -25.6% (active) | 14.2% (inactive) | 20% (inactive) | 32.3% (inactive) | 19.9% (inactive) |
| C[C@@H]1C[C@H]2C(=O)O[C@@H](C)C(NC(=O)[C@H](Cc3cc(F)cc(F)c3)NC(=O)Nc3ccc(OS(=O)(=O)F)cc3)C(=O)N3CCC[C@H]3C(=O)N3CCO[C@H](C)[C@H]3C(=O)N[C@@H](CO)C(=O)N2C1 (some centres not stated) | 9.16% (active) | 20.3% (inactive) | 20.7% (inactive) | 16.2% (inactive) |  | 71.7% (inactive) | 39.4% (inactive) |  | 19.7% (inactive) | 22.4% (inactive) | 20.8% (inactive) | 23.9% (inactive) |  |
| C/C=C\C(=O)O[C@@H]1CC2O[C@@H]3C=C(C)C(=O)C[C@]3(C)[C@]1(C)[C@]21CO1 | -17.5% (active) | -18.4% (active) | -6.67% (active) |  | -43.2% (active) | -19.4% (active) |  | -30.2% (active) | -31.2% (active) | -22.8% (active) | -34.3% (active) | -23.5% (active) | -3.17% (active) |
| CC1=C2C(=C[C@@](C)(C=O)[C@@H]2O)C(=O)[C@](C)(O)C12CC2 | -8.36% (active) | 12.9% (inactive) | 24.2% (inactive) | 6.75% (active) | -37.8% (active) | 2.16% (active) | 12.6% (inactive) | -57% (active) |  | -6.13% (active) |  | -25.1% (active) | -10.1% (active) |

Source: PubChem BioAssay (NCI)
